CYP2C19 inh = blocks human cytochrome P450 2C19 | P33261 | CYP2C19 Supersomes, luciferin-H EGE luminescence, 30 min | inhibition, % at 5 µM | 21% of 96,000 active;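 active means CYP2C19 inhibition above a set limit at 5 µM in the primary screen, cut at about 50% in these data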;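 further: plate controls were negative control wells for no effect and 2.5 mM tranylcypromine positive control for full effect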
Target sequence (P33261 whole entry, looked up): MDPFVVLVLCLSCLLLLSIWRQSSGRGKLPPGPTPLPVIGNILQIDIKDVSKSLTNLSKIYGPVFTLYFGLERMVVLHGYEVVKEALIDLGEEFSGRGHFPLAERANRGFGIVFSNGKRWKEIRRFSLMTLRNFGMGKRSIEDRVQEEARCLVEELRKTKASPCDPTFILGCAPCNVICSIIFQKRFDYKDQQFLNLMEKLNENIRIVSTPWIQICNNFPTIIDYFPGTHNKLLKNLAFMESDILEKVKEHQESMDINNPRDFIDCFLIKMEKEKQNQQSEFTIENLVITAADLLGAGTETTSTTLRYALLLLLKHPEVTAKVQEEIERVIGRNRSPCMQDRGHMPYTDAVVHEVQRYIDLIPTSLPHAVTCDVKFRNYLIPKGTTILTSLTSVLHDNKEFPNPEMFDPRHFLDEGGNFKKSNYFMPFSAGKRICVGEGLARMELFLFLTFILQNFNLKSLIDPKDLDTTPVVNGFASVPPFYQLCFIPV
CYP2C9 act = increases human cytochrome P450 2C9 activity; P11712; recombinant CYP2C9, luciferin-H conversion, luminescence; hits give high values; factor 1 = untreated enzyme, 0 = blocked; activation factor at 5 µM; 1.4% of 96,000 active;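 active means activation factor of 2 or more for CYP2C9 at a 5 µM dose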;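 further: 0 = sulfaphenazole-blocked wells and 1 = vehicle-only wells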
CYP2C19 act = activators of human cytochrome P450 2C19 | P33261 | 96,000 tested, under 10 active | activation factor at 5 µM | recombinant CYP2C19, luciferin-H EGE luminescence; hits give high values; 0 = fully inhibited enzyme, 1 = untreated enzyme;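 active means activation factor of at least 2 at 5 µM in the primary screen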;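 further: 0 = wells with 2.5 mM tranylcypromine and 1 = vehicle-only wells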
CYP2C9 inhib = inhibitors of human CYP2C9 | P11712 | CYP2C9 Supersomes, luciferin-H conversion, luminescence | inhibition, % at 5 µM | 20% of 96,000 active;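 active means blocking of liver enzyme CYP2C9 beyond about 50% at 5 µM, limit read from the data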
D1 mod = allosterically modulates the human D1 dopamine receptor. B-score at 10 µM. HEK293 D1, CRE-luciferase, dopamine EC30 potentiation; actives deviate in either direction. P21728. 5.9% of 58,000 active;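 active means luminescence count or its row- and column-corrected plate score outside the 99.7% band of the plate's sample wells, on either side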
hDAT+cocaine = human DAT dopamine uptake with cocaine, either direction; Q01959; LLC-PK1 hDAT cells, [14C]-dopamine uptake with cocaine IC80; actives deviate in either direction; B-score at 10 µM; 1.3% of 110,000 active;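 active means Z score or B-score, a plate-position-corrected score, falls beyond the plate's 99.7% confidence bounds, in either direction; inactive means both scores lie inside the 99.7% bounds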;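 further: scored against the spread of the other compound wells on the same plate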
The depositor's hits bear a star; x = no result given. Compounds with a hit are over-represented: about 28% of the library has one in this group of screens.

SMILES	CYP2C19 inh	CYP2C9 act	CYP2C19 act	CYP2C9 inhib	D1 mod	hDAT+cocaine
CCn1c(SCC(=O)N2CCCC2)nc2ccccc2c1=O	5	0.7	1	31	0.64	-0.75
COc1ccc(CN(Cc2nc3ccccc3c(=O)[nH]2)C(=O)C(C)(C)C)cc1	28	1	0.7	4	-4.9*	0.13
O=C(COC(=O)c1ccco1)c1ccc2ccccc2c1	31	0.7	0.7	27	x	0.44
COc1ccc(C(=O)C2CCN(C(=O)c3ccco3)CC2)cc1	51*	0.8	0.5	24	0.4	1.4
CCNc1nc(NC(C)C)nc(Oc2ccc(OCCOc3ccccc3)nn2)n1	44	0.6	0.6	42	3.2	-0.74
CC(C)c1nc(SCC(=O)NCc2ccc3c(c2)OCO3)c2c(=O)n(C)c(=O)n(C)c2n1	x	x	x	x	-0.73	x
O=C1OC(Oc2ccccc2)(c2ccccc2)c2ccccc21 (stereo not drawn)	44	0.5	0.6	54*	x	-1.3
Cn1nc(-c2ccccc2)c(C(O)c2ccc(Cl)cc2)c1Cl (stereo not drawn)	95*	0.1	0	88*	x	0.49
C=CCNC(=O)CCCOc1ccc(C)cc1	73*	0.4	0.3	60*	x	-0.27
CC(C)N(Cc1nc(-c2ccccc2)no1)C(=O)CCCN1C(=O)c2ccccc2C1=O	67*	0.3	0.3	67*	0.34	2.4*
COc1nc(OC)nc(N2CCC(C(=O)NCc3ccc(F)cc3)CC2)n1	-5	1.5	1.1	-46	x	-0.43
O=C(O)CCCCCCCCCCCc1ccccc1	x	x	x	x	x	0.029
COc1ccc(N2CCN(c3nc4c(c(=O)n(C)c(=O)n4C)n3Cc3ccccc3)CC2)cc1	49	0.3	0.5	68*	0.26	1.3
CC(C)(O)c1nnn(-c2ccccc2)c1C(F)(F)F	75*	1.1	0.3	-10	0.0013	-1
Cc1cc(=O)oc(C)c1C(=O)Nc1c(C)n(C)n(-c2ccccc2)c1=O	-5	0.9	1.1	7	x	-0.85
CSc1nsc(SCC(=O)NC2CCCCC2)n1	96*	1	0	1	1.8	0.045
CCOC(=O)c1c(C(C)(C)C)oc2ccc(OCC#N)cc12	20	0.4	0.8	57*	1.1	-0.74
Cc1cc(C(=O)CSc2nnc(NCc3ccccc3)s2)c(C)n1C	21	0.8	0.8	18	0.13	1.1
CCOC(=O)NCc1ccc(S(=O)(=O)Nc2c(C)cccc2C)cc1	75*	0.7	0.3	29	x	0.19
C=CCNC(=O)CC(=O)N/N=C/c1ccccc1F	25	0.1	0.8	89*	x	-0.86
CN(C)CC(C)(C)CNS(=O)(=O)CC12CCC(CC1=O)C2(C)C (stereo not drawn)	-2	1	1	5	x	0.0049
Cc1scc(C(=O)N2CCN(S(C)(=O)=O)CC2)c1-c1ccccc1	97*	0.7	0	34	-0.11	-0.55
CCC(c1nnnn1CC1CCCO1)N(CCN1CCOCC1)Cc1cc2cc(C)ccc2[nH]c1=O (stereo not drawn)	-14	1.1	1.1	-12	-0.4	-1.8*
COc1cc(C)c(CNc2ccc(OC)c(OC)c2)cc1C	97*	0.5	0	48	-0.59	-0.84
O=C1/C(=C\c2cccs2)N=C(c2cccs2)N1Nc1ccccc1	34	0.4	0.7	58*	x	0.85
SMILES	CYP2C19 inh	CYP2C9 act	CYP2C19 act	CYP2C9 inhib	D1 mod	hDAT+cocaine
C/C=C(/C(=C/C)c1ccc(O)cc1)c1ccc(O)cc1	x	x	x	x	2.3	0.46
Cc1cccc(NC(=O)N(C)Cc2cccs2)c1	44	1.3	0.6	-28	x	0.69
COc1ccc(C(=O)NCCCc2nc3ccccc3n2Cc2ccccc2C)cc1OC	x	x	x	x	x	0.89
CCOC(=O)CSc1nnc(CNC(=O)c2ccc(S(=O)(=O)N3CCCC3)cc2)n1C	16	1	0.8	2	-0.0031	x
Cn1c(CNc2nc(-c3ccccc3)cs2)nnc1SCC(=O)N1CCc2ccccc21	37	0.7	0.6	33	0.98	-0.26
COc1cnc(SCC(=O)O)[nH]c1=O	-8	1.1	1.1	-6	x	-0.36
